# GDH-TPI counter-1 – GDH-TPI coupling enzyme inhibitors, primary screen, artefact control for M. tuberculosis FBA inhibitor project, biochemical, absorbance, full deck | GDH-TPI coupled enzyme counterscreen, NADH absorbance | inhibition, % at 4.8 µM | 360,000 compounds, 1.2% hits | AID 588335, 2011; in the data active means inhibition above about 30%;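 further: 0% = DMSO wells and 100% = wells lacking the enzyme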
# Rv3671c protease – Rv3671c serine protease inhibitors, primary screen, biochemical, fluorescence polarization, M. tuberculosis H37Rv. 320,000 compounds, 0.048% hits. P9WHR9. inhibition, % at 5.96 µM; in the data active means inhibition above about 38%;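 further: extracellular domain of Rv3671c used as enzyme; 0% = enzyme with DMSO and 100% = no enzyme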
# Target sequence (P9WHR9 whole entry, looked up, the tested form may be a part): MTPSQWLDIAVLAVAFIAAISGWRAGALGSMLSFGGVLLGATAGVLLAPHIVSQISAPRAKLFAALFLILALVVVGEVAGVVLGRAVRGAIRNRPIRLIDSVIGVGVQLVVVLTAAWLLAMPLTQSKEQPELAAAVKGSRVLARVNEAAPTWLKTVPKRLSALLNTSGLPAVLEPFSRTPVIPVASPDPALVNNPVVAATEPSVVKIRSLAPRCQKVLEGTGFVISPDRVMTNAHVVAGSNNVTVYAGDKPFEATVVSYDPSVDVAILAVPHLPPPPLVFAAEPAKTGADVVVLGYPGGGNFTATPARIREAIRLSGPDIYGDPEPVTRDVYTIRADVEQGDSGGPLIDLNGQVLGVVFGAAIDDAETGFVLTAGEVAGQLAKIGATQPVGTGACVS
# BioA inh – M. tuberculosis BioA enzyme inhibitors, primary screen, biochemical, plate reader, single point, HTS; 7,8-diaminopelargonic acid synthase BioA (Mycobacterium tuberculosis); purified M. tuberculosis BioA enzyme; inhibition, % at 9.99 µM; 360,000 compounds, 0.096% hits; in the data active means inhibition above about 40%
# FadD28 binding – inhibitors of FadD28 bisubstrate probe binding, primary screen, biochemical, fluorescence polarization, single point; 360,000 compounds, 0.22% hits; AID 588549, 2011; inhibition, % at 12.5 µM; in the data active means inhibition above about 8.5%, passing the limit was not always enough
# Mtb FBA inh – Mtb FBA enzyme inhibitors, primary screen, biochemical, fluorescence, strain H37Rv; Fructose-bisphosphate aldolase (Mycobacterium tuberculosis (strain ATCC 25618 / H37Rv)), …; purified M. tuberculosis FBA, fluorescence read-out; inhibition, % at 1 µM; 360,000 compounds, 2.3% hits; AID 588726, 2011;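 further: 0% = vehicle and 100% = reference inhibitor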
# Mtb FBA confirm – M. tuberculosis aldolase blockers, biochemical, fluorescence, strain H37Rv, confirmation. shares compounds with Mtb FBA inh. purified M. tuberculosis FBA, fluorescence read-out. inhibition, % at 1 µM. 5,600 compounds, 78% hits. AID 651616, 2012;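 further: 0% = vehicle wells and 100% = reference inhibitor wells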
# GDH-TPI counter-2 – GDH-TPI coupling enzyme inhibitors, artefact control for M. tuberculosis FBA inhibitor project, biochemical, fluorescence, high throughput. GDH-TPI coupled enzyme counterscreen. inhibition, % at 1 µM. 5,600 compounds, 81% hits. shares compounds with Mtb FBA inh; in the data active means inhibition above about 10%
# * hit, by the source's call; / = no result given; + = active, no number. An excerpt weighted towards active compounds, which were near 3% of everything screened. Unless noted, no stated cut-off is given here; in the data, active means inhibition above about 27%; inactive means the rest.
SMILES,GDH-TPI counter-1,Rv3671c protease,BioA inh,FadD28 binding,Mtb FBA inh,Mtb FBA confirm,GDH-TPI counter-2
COc1cccc(/C=N/NC(=O)CC2C(=O)NN=C2C)c1OC (stereo unspecified),12,-4,0,-1,12,/,/
CO[C@H]1CN(C)C(=O)c2ccc(NC(C)=O)cc2OC[C@@H](C)N(C(=O)c2ccccc2F)C[C@H]1C,/,/,5,/,/,/,/
CC1(C)CC(=O)c2cc(OCC(=O)NCCN3CCOCC3)ccc2O1,3,-5,/,-2,34*,57*,40*
Cc1cc(OC(C)C(=O)NCc2ccncc2)c2c3c(c(=O)oc2c1)CCC3 (stereo unspecified),9,-4,2,-3,64*,133*,93*
Cc1nc2nc(-c3ccccc3)cn2nc1C,13,-8,-1,-1,20,/,/
Cn1c(=O)[nH]c2c(nc(-c3ccc(Cl)cc3)n2C)c1=O,-4,0,-2,-1,28*,3,1
C[C@@H]1CCCCO[C@@H](CN(C)C(=O)NC2CCCCC2)[C@H](C)CN([C@H](C)CO)C(=O)c2cc(NC(=O)CCC(F)(F)F)ccc2O1,/,/,2,/,/,/,/
O=C1c2ccccc2NC(c2cccc(O)c2)N1Cc1ccco1 (stereo unspecified),1,-7,1,-3,60*,107*,70*
Cc1ccc(-c2cc(C(=O)OCC(=O)NC3CC3)c3ccccc3n2)cc1,9,-5,3,-2,37*,95*,81*
Cc1ccccc1-c1cnc2c(c1)C(=O)N([C@H](C)CO)C[C@H](C)[C@H](CN(C)Cc1cccnc1)O2,/,/,2,/,/,/,/
CCOc1c2ccc(C(=O)NCc3ccc(C)cc3)cc2nn1CC,12,1,1,0,67*,67*,45*
O=C(CSCc1nc2scc(-c3cccs3)c2c(=O)[nH]1)Nc1ccccn1,7,-2,1,-1,34*,0,-5
C=CCN=C1SCC(=O)N1S(=O)(=O)c1ccc(C)cc1,3,-8,-1,-3,0,/,/
Cc1cccc(CNC(=O)c2ccccc2N)c1,-10,-1,0,-3,58*,137*,102*
CCOC(=O)Nc1ccc2c(COC(=O)c3ccccc3O)cc(=O)oc2c1,20,-6,-2,-3,56*,38*,32*
OC[C@@H]1[C@@H](c2ccc(Cl)cc2)C(c2cccc(Cl)c2)=NN1c1ccccc1,-4,/,0,-4,63*,158*,102*
COCCNC(=O)/C(C#N)=C/c1ccc(OCc2ccccc2)cc1,17,0,-2,-1,-1,/,/
O=C(C[C@@H]1C[C@H]2c3cc(NC(=O)C4CCC4)ccc3O[C@H]2[C@H](CO)O1)NCc1cc(F)ccc1F,/,/,9,/,/,/,/
COc1ccc(-c2c(C#N)c(N)nc3c2CCCC3)cc1OC,19,3,-7,-1,4,/,/
Cc1c(OC(C)C(=O)NCC(O)c2ccccc2)ccc2c3c(c(=O)oc12)CCCC3 (stereo unspecified),21,0,/,-3,48*,+,197*
CCS(=O)(=O)N1CCCCN2[C@H](CO)[C@H](c3ccc(-c4ccc(C(=O)N(C)C)cc4)cc3)[C@@H]2C1,/,/,-1,/,/,/,/
C[C@H]1CCCCO[C@H](CN(C)C(=O)CCC(F)(F)F)[C@@H](C)CN([C@@H](C)CO)C(=O)c2cc(N(C)C)ccc2O1,/,/,0,/,/,/,/
Cc1ccc(NC(=O)Cn2c(O)c(N=NC(=O)c3ccncc3)c3ccccc32)cc1,-1,-9,/,-4,-9,/,/
COc1cc(C(=O)N(Cc2cccnc2)Cc2cc3cc4c(cc3[nH]c2=O)OCCO4)cc(OC)c1OC,17,-7,0,-2,28*,110*,87*
O=c1oc(CCO)cc2ccc(C#Cc3ccsc3)cc12,8,-1,-2,-3,45*,82*,52*
SMILES,GDH-TPI counter-1,Rv3671c protease,BioA inh,FadD28 binding,Mtb FBA inh,Mtb FBA confirm,GDH-TPI counter-2
CCCCS(=O)(=O)Nc1ccc(C)cn1,-1,-1,-3,-2,41*,+,+
CC(=O)c1ccc(N2CCN(S(=O)(=O)c3cn(C)c(C)n3)CC2)cc1,16,2,8,-1,0,/,/
CCCC(=O)Nc1ccc2c(c1)C(=O)N(CCC(=O)O)C2=O,14,-1,/,-2,41*,116*,89*
Cc1ccccc1-c1cnc2c(c1)C(=O)N([C@@H](C)CO)C[C@H](C)[C@@H](CN(C)C(=O)CN(C)C)O2,/,/,-1,/,/,/,/
Cc1noc(C)c1S(=O)(=O)Nc1ccc2c(c1)CC(=O)N([C@@H](C)CO)C[C@H](C)[C@@H](CN(C)S(=O)(=O)c1cccs1)O2,/,/,-1,/,/,/,/
Cc1ccc(-n2[nH]c(C)c(/C=N/NC(=O)c3ccc(O)cc3O)c2=O)cc1,23,28,1,0,8,/,/
CC(=O)c1ccc(-c2ccc(C(=O)N(C)Cc3nc4ccccc4c(=O)[nH]3)o2)cc1,17,-7,3,-1,89*,4,-4
CCCCNc1c(-c2ccc(OC)c(SC3CCCCC3)c2)nc2ccc(C)cn12,25,11,-1,-1,36*,+,161*
C[C@@H]1CN([C@H](C)CO)C(=O)c2cc(NC(=O)CCCN(C)C)ccc2O[C@@H](C)CCCCO[C@@H]1CN(C)S(C)(=O)=O,/,/,-2,/,/,/,/
CC=Cc1ccc2n(c1=O)C[C@@H]1[C@@H](CO)[C@H](C(=O)NC3CCCC3)[C@H]2N1Cc1ccncc1 (mixture of isomers),/,/,0,/,/,/,/
O=c1c2ccccc2nc(-c2ccccc2)n1Cc1ccc(Cl)cc1,11,-5,3,0,-4,/,/
O=C(CNC1CCCCC1)Nc1cc(S(=O)(=O)N2CCOCC2)ccc1Cl,3,3,-1,-3,106*,+,+
Cc1cc(F)ccc1C(O)c1ncc(-c2cccc3ccccc23)[nH]1 (stereo unspecified),13,/,1,-2,31*,-3,-5
CC(C)NC(=O)N1CCCCN2[C@H](CO)[C@@H](c3ccc(C#Cc4ccccc4)cc3)[C@H]2C1,/,/,5,/,/,/,/
COc1ncccc1-c1nnn(-c2ccc(Cl)nc2)n1,17,-1,3,1,27*,+,+
Cc1cc(/C=N/NC(=O)Cn2c3ccccc3c(=O)c3ccccc32)c(C)n1-c1ccc(Cl)cc1,8,/,/,-2,83*,144*,119*
Cc1sccc1/C=N/NC(=O)c1ccco1,28,-3,-1,-4,-1,/,/

# Screens as filed in PubChem.
